# About 1,200 (55%) of roughly 2,200 compounds were called active. Cut-off not given; nearly all actives show IC50 up to about 92 µM. So high a share suggests a set chosen from earlier hits. Some of the results follow.
# Experiment: counter assay for TAg ATPase ADP read-out – biochemical, ADP-Hunter, fluorescence, counter-screen (AID 2501);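 further: purified T antigen ATPase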
# Details: series mostly up to 100 µM
row,Structure (SMILES),IC50
1,O=C(O)c1cc(S(=O)(=O)Nc2ccc3oc(=O)sc3c2)ccc1O,inactive
2,C/C(=N\NC(=O)CCC(=O)Nc1ccc(C)c(C)c1)c1cccs1,inactive
3,C/C(Cl)=C\Cn1c(N2CCCC2)nc2c1c(=O)[nH]c(=O)n2C,inactive
4,CCOC(=O)c1c(C)n(C)c2ccc(OCC(O)CN(CC)CC)cc12 (centres undefined),inactive
5,CNc1nc(C)nc(-n2nc(C)cc2C)n1,inactive
6,CN1CN(C)c2cccc3cccc1c23,13.5 µM (active)
7,NC(=O)/C(=C/c1ccco1)C(N)=S,inactive
8,O=Cc1sc(=O)n(Cc2cccc(C(=O)O)c2)c1Cl,inactive
9,CCCCN1C(=O)/C(=C(/C#N)C(N)=O)c2ccccc21,inactive
10,CCOC(=O)Cn1c(=O)oc2cc(S(=O)(=O)NCCC(C)C)ccc21,inactive
11,Cc1ccc(-n2sc3ccccc3c2=O)cc1S(=O)(=O)N1CCCCC1,24.1 µM (active)
12,O=C(CCN1C(=O)/C(=C/c2ccco2)SC1=S)Nc1ccc(C(=O)O)c(O)c1,inactive
13,COc1ccccc1CNC(=O)c1ccc(CS(=O)Cc2cccc(Cl)c2)o1 (centres undefined),12.8 µM (active)
14,CC(=O)O[C@H]1C[C@@]2(C)[C@@H](C[C@@H](O)[C@H]3[C@@]4(C)CC[C@@H](O)[C@@H](C)C4CC[C@@]32C)/C1=C(\CCC=C(C)C)C(=O)O (some centres undefined),inactive
15,O=C(CSc1nc2ccccc2c(=O)[nH]1)c1ccc(O)c(O)c1,9.7 µM (active)
16,Cc1cccc(N=C2NC(=O)/C(=C/C=C/c3ccco3)S2)c1,inactive
17,Oc1ccc(/C=N/Nc2nccnc2Cl)cc1,3.29 µM (active)
18,COCCCNC(=S)N/N=C/c1ccc(O)cc1O,6.62 µM (active)
19,Oc1ccc2ccccc2c1C=Nc1ccc(N2CCOCC2)cc1,2.74 µM (active)
20,CCOc1ccc(NC(=O)c2nnn(CC(=O)Nc3ccccc3OC)c2N)cc1,inactive
21,OCCC1CN(Cc2cccn2-c2ncccn2)CCN1CCc1ccccc1 (centres undefined),inactive
22,COc1ccc(NC(=O)CSc2nc(NS(=O)(=O)c3ccc(C)cc3)cc(=O)[nH]2)cc1,inactive
23,Cc1ccc(NC(=O)CN2C(=O)N/C(=C/c3cc(C)n(-c4ccc(C(=O)O)cc4)c3C)C2=O)cc1,inactive
24,COc1cc(/C=C2\SC(=S)N(NC(=O)c3cccnc3)C2=O)ccc1O,6.17 µM (active)
25,CCN(CC)CCNC(=O)CCCCn1c(=S)[nH]c2c([nH]c3ccc(OC)cc32)c1=O,4.99 µM (active)
26,COc1ccc2c(=O)c3c(=O)n(Cc4ccco4)c(-c4ccco4)nc3oc2c1,inactive

row,Structure (SMILES),IC50
1,O=C(CCO)c1ccc(O)cc1,inactive
2,C[c-]1[c-](C)[c-](C)[c-](C)[c-]1C.[Fe].c1cc2nccc(N3CCCC3)[c-]2c1 (centres undefined),5.8 µM (active)
3,CCCn1cnc2cc(NCc3cccc(OC)c3O)ccc21,4.87 µM (active)
4,O=C(O)/C=C/c1ccc(O)cc1,8.81 µM (active)
5,CCCC[n+]1c2ccccc2cc2ccccc21,inactive
6,CC(C)C1Cc2c(sc3c2c(=O)n(-c2ccccc2)c2n[nH]c(=S)n32)CO1 (centres undefined),21.9 µM (active)
7,Cc1ccc(NC(=O)CN2C(=O)N/C(=C\c3cccn3-c3cccc(C(=O)O)c3)C2=O)cc1,inactive
8,COc1cc(/C=N/NC(=S)NCCN2CCOCC2)ccc1O,2.37 µM (active)
9,O=c1c(C(c2c(O)nc3n(c2=O)CCS3)c2cccc3ccccc23)c(O)nc2n1CCS2,20.9 µM (active)
10,CC1CCCN(c2ccc(N)cc2C(N)=O)C1 (centres undefined),3.15 µM (active)
11,COc1cc(/C(C)=N/NC(=O)CSc2nc3ccccc3[nH]2)ccc1O,6.48 µM (active)
12,O=C1CCN(Cc2ccc(O)cc2)CCN1[C@H](CO)Cc1ccccc1,inactive
13,NS(=O)(=O)c1ccc(NC(=O)COC(=O)c2ccc(Cl)nc2)cc1,inactive
14,O=c1cc(CN2CCN(Cc3ccccc3)CC2)c2ccc(O)c(O)c2o1,10.9 µM (active)
15,O=C1c2ccccc2C(Nc2ccccc2F)N1c1cccnc1 (centres undefined),inactive
16,CC(C)CC1=NN2C(=N)/C(=C\c3coc4ccccc4c3=O)C(=O)N=C2S1,inactive
17,COc1ccc(C2CC(=O)C(C(c3ccc(O)cc3)C3C(=O)CC(c4ccc(OC)cc4)CC3=O)C(=O)C2)cc1 (centres undefined),inactive
18,CCOc1ccc(/C=N/n2nnnc2N)cc1O,3.62 µM (active)
19,Cc1oc2c(O)c(O)ccc2c(=O)c1-c1cnn(-c2ccccc2)c1,9.31 µM (active)
20,CCOc1cc(/C=N/n2cnnc2)ccc1O,6.86 µM (active)
21,COc1cc(/C=N/NC(=O)C(=O)NCc2ccco2)ccc1O,5.14 µM (active)
22,Cc1cc(-c2n[nH]c(=S)n2/N=C/c2cccs2)n[nH]1,52.3 µM (active)
23,CCNc1ccc(N=Nc2c(C)n(C)n(-c3ccccc3)c2=O)cc1,3.42 µM (active)
24,Cc1ccccc1C(=O)Nc1nnc(CC(=O)N/N=C/c2cn(Cc3ccccc3)c3ccccc23)s1,inactive
25,COc1ccc(CNc2ccc(N3CCOCC3)cc2)cc1,10.5 µM (active)
26,CCOc1cccc(=O)c2c(C)n(-c3ccc(C(=O)O)cc3)c(C)c12,inactive

row,Structure (SMILES),IC50
1,COc1cc(CNc2ccc3c(c2)CCC3)cc(OC)c1O,11.4 µM (active)
2,CCS(=O)(=O)c1ncc(Cl)c(C(=O)Nc2ccc(S(=O)(=O)N3CCCC(C)C3)cc2)n1 (centres undefined),inactive
3,CC(NC(=O)Nc1ccc(O)cc1)(C(F)(F)F)C(F)(F)F,6.77 µM (active)
4,CCOc1ccc(NCc2nnc(SCC(=O)Nc3cc(C)on3)n2-c2ccc(OC)cc2)cc1,13.5 µM (active)
5,C/C(=N\NC(=O)CSCc1ccc([N+](=O)[O-])cc1)c1ccccc1,inactive
6,CCOC(=O)c1ccc(CSc2nnc(-c3ccncc3)n2N)cc1,inactive
7,CNC(=S)N1CCN(c2ccc(OC)cc2)CC1,8.87 µM (active)
8,CC(=O)Oc1ccc(C(=O)OCC(=O)c2c(N)n(C)c(=O)n(C)c2=O)cc1OC(C)=O,5.13 µM (active)
9,O=C(C1CC1)N1CCN(c2ccc(O)cc2)CC1,3.4 µM (active)
10,CCOc1ccc(C(=O)CSCC(=O)O)cc1,inactive
11,CCN=C(Nc1ccc2c(c1)OCO2)SC1CC(=O)N(c2ccc(OC)cc2)C1=O (centres undefined),inactive
12,CN1CCc2cccc3c2[C@H]1Cc1ccc(O)c(O)c1-3,inactive
13,Cc1ccccc1NS(=O)(=O)c1cc(C(=O)NCCC2=CCCCC2)ccc1C,inactive
14,C=CCOC(=O)C1=C(C)N=c2s/c(=C3\C(=O)N(CC(=O)O)c4ccccc43)c(=O)n2C1c1ccc(OC)cc1 (centres undefined),inactive
15,O=C1c2ccccc2C(=O)N1CCc1c[nH]c2ccc(O)cc12,7.26 µM (active)
16,CCCCN1Cc2c(nc3cc(-c4ccco4)[nH]n3c2=O)C1=O,9.07 µM (active)
17,C(=Nc1ccc(N2CCOCC2)cc1)c1c[nH]c2ccccc12,7.55 µM (active)
18,COc1cc(/C=N/NC2=NCCCCC2)ccc1O,4.15 µM (active)
19,O=C(COc1ccccc1[N+](=O)[O-])N/N=C/c1ccc(O)cc1,6.73 µM (active)
20,COc1cc(/C=N/Nc2nc3ccccc3[nH]c2=O)ccc1O,8.65 µM (active)
21,COc1ccc(NC2SC(=O)N(C)C2=O)cc1 (centres undefined),91 µM (active)
22,O=[N+]([O-])c1ccc2c(c1N1CCCCC1)=NC1(CCCCC1)[N+]=2[O-],inactive
23,CCOc1ccc(CN2CCN(Cc3cccc4c3OCO4)CC2CCO)cc1 (centres undefined),2.23 µM (active)
24,O=C(N/N=C/C=C\c1ccco1)c1ccccn1,inactive
25,CN1CCc2cccc3c2C1Cc1ccc(O)c(O)c1-3 (centres undefined),inactive
26,CS(=O)(=O)c1ccc2c(c1)SC1=NC(=O)/C(=C/c3ccco3)C(=N)N12,inactive

row,Structure (SMILES),IC50
1,Nc1nc2ccc(N3CCOCC3)cc2s1,3.09 µM (active)
2,CNC[C@@H](C)NC[C@@H](Cc1ccccc1)NCCc1ccccc1,inactive
3,O=[N+]([O-])c1ccc(S(=O)(=O)N2CCSC2c2ccco2)cc1 (centres undefined),inactive
4,CCOC(=O)C1=C(C)NC(=S)NC1c1ccc(OC(=O)c2ccco2)cc1 (centres undefined),inactive
5,CCn1c(C)nc2cc(C(=O)N/N=C/c3ccc(OC)c(O)c3)ccc21,3.58 µM (active)
6,CC1(OC(=O)CCc2ccccc2)C(=O)C=C2C=C(c3ccc(C#N)cc3)N(Cc3ccco3)C=C2C1=O (centres undefined),inactive
7,OC1CN=C2CCCc3c2n(c2ccc(Cl)cc32)C1 (centres undefined),inactive
8,Cc1cc(C(=O)c2cccs2)c(N)s1,32.8 µM (active)
9,C/C(=N/NC(N)=S)c1cc2ccc(O)cc2oc1=O,25.3 µM (active)
10,CC(C)CC(NC(=O)CC12CC3CC(CC(C3)C1)C2)C(=O)NC1=NCCS1 (centres undefined),inactive
11,CN(C)/C=C(\C#N)C(=O)Nc1ccc(O)cc1F,10.3 µM (active)
12,O=C1c2c(O)cc(O)cc2O[C@H](c2ccc(O)c(O)c2)[C@H]1O,5.9 µM (active)
13,CCSS(=O)(=O)c1cccc2cccnc12,inactive
14,O=C(Nc1ccc2nc(-c3ccco3)c(-c3ccco3)nc2c1)NC1CC1,inactive
15,CCN(CC)c1ccc(NC(=O)CSc2nc3nc(C)cc(C)c3c(=O)[nH]2)cc1,6.75 µM (active)
16,COc1cc(/C=N/NC(=O)c2ccncc2)ccc1O,3.56 µM (active)
17,CN(C)Cc1cc(O)c(CN(C)C)cc1O,inactive
18,CNC(=O)COc1ccc(C=O)cc1OC,inactive
19,O=C1NN(c2ccccc2)C(=O)/C1=C/c1ccc(-c2ccc(Cl)c(C(=O)O)c2)o1,13.7 µM (active)
20,c1coc(-c2nc3ccccc3nc2-c2ccco2)c1,inactive
21,O=C1CCCCN1CCC(=O)N1CCCC(Nc2ccccc2)C1 (centres undefined),inactive
22,CCOc1cc(S(=O)(=O)n2nc(C)cc2C)ccc1Br,inactive
23,CC(C)Cn1c(N)c(C(=O)COC(=O)c2cc(-c3ccco3)nc3ccccc23)c(=O)n(C)c1=O,inactive
24,NNC(=O)C(=O)Nc1ccc(O)cc1,5.13 µM (active)
25,CC(C)S(=O)(=O)C1=NSC2=NC(=O)/C(=C\c3ccc(-c4ccccc4)o3)C(=N)N21,inactive
26,O=c1[nH]c(=S)[nH]c2c1C(c1ccc(Br)cc1)c1c([nH]c(=S)[nH]c1=O)O2,inactive

# From PubChem BioAssay AID2501 (Southern Research Specialized Biocontainment Screening …, 2010)
